Reference: PubChem BioAssay (NCATS)
Records with an inconclusive call do not appear. Unmarked numbers belong to inactive results. Active and inactive are the calls of the source. Calls come from the whole dose curve; as a rule, active = well fitted inhibition curve with a large enough effect; inconclusive = small, poorly fitted or top-dose-only effect; inactive = no such curve, though single readings can be large or run the other way.

Molecular target: Muscarinic acetylcholine receptor M1 (Rattus norvegicus) (UniProt P08482)
Sequence (P08482 whole entry, looked up): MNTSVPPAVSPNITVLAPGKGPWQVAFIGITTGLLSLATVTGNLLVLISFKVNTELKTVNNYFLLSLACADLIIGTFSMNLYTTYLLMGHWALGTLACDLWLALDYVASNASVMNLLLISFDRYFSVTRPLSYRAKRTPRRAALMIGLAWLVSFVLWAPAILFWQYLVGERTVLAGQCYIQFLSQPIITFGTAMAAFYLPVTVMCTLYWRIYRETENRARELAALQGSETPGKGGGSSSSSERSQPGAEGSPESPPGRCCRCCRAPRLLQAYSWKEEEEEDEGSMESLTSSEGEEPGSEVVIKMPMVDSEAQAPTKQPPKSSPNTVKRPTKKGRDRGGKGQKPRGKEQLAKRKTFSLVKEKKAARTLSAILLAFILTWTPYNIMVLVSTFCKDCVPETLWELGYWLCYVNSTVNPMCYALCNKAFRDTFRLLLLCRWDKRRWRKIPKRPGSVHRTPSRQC
Test: qHTS Assay for Antagonists of Acetylcholine Muscarinic M1 Receptor: Measurement of IP-One Response (AID 944); note: nearly all actives have a fitted effect of over 75% in size
Conditions: CHO-M1 cells, IP-One HTRF, antagonist mode; series mostly up to 46.1 µM; activity change, negative = inhibition: at the top concentration
Description: NIH Molecular Libraries Screening Centers Network [MLSCN]
NIH Chemical Genomics Center [NCGC]
Acetylcholine muscarinic M1 receptor is a G-protein coupled receptor (GPCR) coupling to the Gq G protein. It is mainly expressed in brain and functionally related to the learning and memory processes. The agonists of this receptor have the potential for the treatment of Alzheimer's disease and cognitive impairments associated with Schizophrenia.
Upon an activation of the M1 receptor, phosholipase C (PLC) is activated to produce inositol 1,4,5-trisphosphate (IP3) and diacyl glycerol (DAG). The IP3 is very rapidly hydrolyzed to IP2, IP1 and then inositol by a series of enzymes and Ca2+ is quickly pumped back into ER by the calcium pump on the ER membrane, which effectively switches off the IP3 and Ca2+ signaling. For compound screen, the changes in intracellular free Ca2+ concentration can be measured by the fluorescence calcium dye such as Fura-2, Fluo-3 and Fluo-4 with a fluorescence kinetic plate reader. IP1 or total IPs including IP1, IP2 and IP3 are usually measured as an alternative method for assessing the function of Gq-coupled GPCRs. We have applied a time-resolved fluorescence based (TR-FRET) IP1 assay in which an IP1 specific antibody is used to detect the labeled IP1 tracer. When the cell lysate contains the elevated IP1, the TR-FRET between the labeled antibody and IP1 tracer is disrupted resulting in a reduction in the total signal. Since the TR-FRET is used, a homogenous assay with out cell wash and medium change is possible which also can be miniaturized into the high density format for HTS.
We have obtained a M1-CHO cell line transfected with rat acetylcholine M1 receptor and optimized this IP-One assay with this cell line for compound screening as a counter-screen assay for other Gq-coupled GPCRs.
NCGC Assay Protocol Summary:
The CHO-M1 (CHO-M1) cell line transfected with the rat acetylcholine muscarinic M1 receptor was obtained from American Type Culture Collection (ATCC). The cells were maintained in call culture flasks with F12 Kaighn's media (Invitrogen) supplemented with 10 % FBS, 100 units/ml penicillin, 100 ug/ml streptomycin and 250 ug/ml geneticin (Invitrogen) at 37C, 5 % CO2 in a humidified atmosphere. At 90-95 % confluence, the cells were then detached in 15 ml 0.25 % trypsin by 3 minutes incubation at 37C and centrifuged at 1000 RPM to remove the trypsin solution. The resulting cell pellet was resuspended in the cell freezing media containing 10 % DMSO (Invitrogen) at a density of 4 x 10^7 cells/ml. The aliquots of cells at 0.5 - 1 ml per vial were frozen down slowly at 1 degree C/min using a Cryo 1 degree C freezing container in the presence of isopropanol (Nalgene Nunc, Rochster, NY) overnight in a -80C freezer. The frozen cells were then transferred to liquid nitrogen for the storage up to one year.
The resuspended frozen cells were plated at 3 ul/well with 2000 cells in the black, tissue culture treated, clear bottom 1536-well plates. The cells were cultured at 37C, 5 % CO2 for overnight to allow the cells recovering from the frozen state. 20 nl/well of compound in DMSO solution was added to the assay plate and incubated for 10 min. Carbachol was prepared in stimulation buffer (10mM Hepes, 1mM CaCl2, 0.5 mM MgCl2, 4.2 mM KCl, 146 mM NaCl, 5.5 mM glucose 50mM LiCl 50mM pH7.4) which was added to the assay plate at 1 ul/well. After an incubation with carbachol at 37C, 5 % CO2 for 30 min, all the wells in the assay plate were added with 1 ul/well of d2 conjugated IP1 (d2-IP1) and 1 ul/well of Eu+ cryptate conjugated anti-IP1 antibody (Eu+-Ab), both from the IP-One kit (Cisbio USA., Inc.). After 10 min incubation at the room temperature, the assay plates were measured in the HTRF detection mode in ViewLux plate reader (Ex=337 nm. Em(1)=620 and Em(2)=665 nm)
1536-well assay protocol:
(1) 4 ul/well containing 2000 M1-CHO cells in 1536 tissue culture treated white plate
(3) Add 23 nl compound diluted in DMSO
[…]

Row | SMILES | activity change, negative = inhibition [%] | outcome
1 | CC1=C(/C=C/C(C)=C/C=C/C(C)=C/C(=O)Nc2ccc(O)cc2)C(C)(C)CCC1 | -35.6 | 
2 | C[N+](C)(C)CCCCCC[N+](C)(C)C |  | inactive
3 | O=c1cc(-c2ccc(O)cc2)oc2cc(O)cc(O)c12 | -33.4 | 
4 | CCN(CC)C(=O)c1ccc(O)c(OC)c1 | -37.1 | 
5 | CCN(CC)CCNC(=O)c1ccc(N)cc1 | -27.1 | 
6 | CC(=O)CCCCn1c(=O)c2c(ncn2C)n(C)c1=O | -17 | 
7 | Clc1ccc(Cn2c(CN3CCCC3)nc3ccccc32)cc1 | -42.2 | 
8 | NCCS | -41.1 | 
9 | C[N+](C)(C)CC(=O)O | -28.4 | 
10 | COc1cccc(-c2cc(=O)c3ccccc3o2)c1N | -36.7 | 
11 | COCCCCC(=NOCCN)c1ccc(C(F)(F)F)cc1 | -43.3 | 
